Assay outcomes (PubChem BioAssay)
DT40 TDP1 CPT: DT40-hTDP1 cell growth loss with CPT | AID 686979 | Potency, µM (series often up to 46.2 µM), for the others: top-dose activity change, negative = growth inhibition, usual class: inhibitors | chicken DT40 Tdp1-/-;hTDP1 cells + 20 nM CPT, ATP luminescence, 48 h | 12% of 420,000 active; also: potency is read from the fitted curve at half-maximal effect; % is scaled to controls: 0 for no effect and ±100 for the full control effect; nearly all actives have a fitted effect of over 55% in size
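Chicken DT40 Tdp1-/- cells stably complemented with human TDP1 were seeded at 400 cells/well in medium containing 20 nM camptothecin, exposed to pin-transferred compounds, and grown at 37 °C for at least 48 hr. Viability was read as ATP luminescence.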
DRD3 antagonist: D3 dopamine receptor (human) antagonism; P35462; D3R cells, DiscoveRx beta-arrestin luminescence, antagonist mode; active compounds read low; max response, negative = inhibition, %; 2.5% of 360,000 active; AID 652054; in the data active = max response below about -50%; inconclusive = no clear call, values can overlap the other calls; also: % is scaled to controls: 0 for no effect and ±100 for the full control effect
Target sequence (P35462 whole entry, looked up): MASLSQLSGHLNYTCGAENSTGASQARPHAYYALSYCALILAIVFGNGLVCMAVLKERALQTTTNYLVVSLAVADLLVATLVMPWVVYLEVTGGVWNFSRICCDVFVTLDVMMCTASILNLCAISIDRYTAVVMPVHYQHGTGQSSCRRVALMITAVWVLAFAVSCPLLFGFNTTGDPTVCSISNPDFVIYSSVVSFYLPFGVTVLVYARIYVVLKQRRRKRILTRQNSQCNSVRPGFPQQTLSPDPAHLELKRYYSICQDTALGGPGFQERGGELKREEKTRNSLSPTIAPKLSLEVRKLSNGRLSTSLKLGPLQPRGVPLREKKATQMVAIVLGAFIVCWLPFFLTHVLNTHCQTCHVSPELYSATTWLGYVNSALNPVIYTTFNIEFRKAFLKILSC
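Cells expressing the human receptor were seeded at 1500 cells/well, incubated overnight at 37 degrees C in 5% CO2, then exposed to library compounds with dopamine controls for 90 minutes at 37 degrees C before luminescent detection.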
D3 ag: activates the human D3 dopamine receptor; 0.58% of 410,000 active; P35462; max activation, %; D3R DiscoveRx beta-arrestin cells, luminescence, 90 min; in the data active = max activation above about 30%; also: 0% is about no effect
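Agonist-mode cell screen: cells plated at 1500/well and incubated overnight at 37 °C, then exposed to library compounds for 90 min at 37 °C. Detection reagent was added for 30–60 min at room temperature, and luminescence was read.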
IL-1B inflam inh: inhibitors of inflammasome signaling (IL-1 beta secretion); THP-1 LPS/ATP IL-1B secretion, AlphaLISA, 16 h; active compounds read low; activity change, % at 57.5 µM; 4.7% of 360,000 active; in the data active = activity change below about -50%; inconclusive = mostly about -30% to -49%; also: % is scaled to controls: 0 for no effect and ±100 for the full control effect
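THP-1 cells pretreated 1 hr with compounds (up to 57.5 uM final), then stimulated with LPS (250 ng/mL final) plus ATP (1.25 mM final); secreted IL-1B measured by AlphaLISA after 16 hr, decreased signal indicating inhibition.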
ClpP mod: qHTS Assay for Activators of ClpP | purified B. subtilis ClpP, FRET peptide cleavage, 20 min | Potency, µM (doses to about 57.5 µM), for the others: at the top dose activity change, negative = active | 1.9% of 340,000 active | AID 651965, 2013; active = well fitted falling curve with a large enough effect; inconclusive = small, poorly fitted or top-dose-only effect; inactive = no such curve, though single readings can be large or run the other way; also: potency is read from the fitted curve at half-maximal effect; the source files actives as falling curves though it sought activators and does not explain the sign; nearly all actives have a fitted effect of over 65% in size
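FRET quenching reversal measured ClpP activation: 10 microg/mL B. subtilis ClpP at pH 8 with the FRET-FV decapeptide, read at 430 nm after 320 nm excitation. The 20-min minus 0-min signal was scaled between DMSO/no-enzyme wells and ADEP (5.8 microM final).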
DT40 TDP1 no CPT: qHTS for Inhibitors of human tyrosyl-DNA phosphodiesterase 1 (TDP1): qHTS in cells in absence of CPT. DT40 Tdp1-/- hTDP1 cells, no CPT, ATP luminescence, 48 h. Potency, µM (top dose mostly 46.2 µM), for inactives: top-dose activity change, negative = growth inhibition, hits mostly inhibitors. 15% of 420,000 active. AID 686978, 2013; also: potency is read from the fitted curve at half-maximal effect; % is scaled to controls: 0 for no effect and ±100 for the full control effect; nearly all actives have a fitted effect of over 55% in size
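Chicken DT40 Tdp1-/- cells complemented with human TDP1, screened without camptothecin (DMSO vehicle only), 400 cells/well. Compounds pin-transferred, cells incubated at 37 °C for at least 48 hr. Growth read as ATP-dependent luminescence (CellTiter-Glo, 30 min at RT).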
Numbers without * were called inactive; ? = inconclusive; . = not tested or not shown; ! = not confirmed by another sample; [ ] = another dose, or the depositor's remark. This is a sample that favours compounds with a hit; in the whole collection about 21% have one here. Unless noted, calls follow the shape of the dose curve; as a rule, active = well fitted inhibition curve with a large enough effect; inconclusive = small, poorly fitted or top-dose-only effect; inactive = flat fitted curve, though single readings scatter.

SMILES	DT40 TDP1 CPT	DRD3 antagonist	D3 ag	IL-1B inflam inh	ClpP mod	DT40 TDP1 no CPT
CN(C)C(=O)Oc1ccc(Br)c2ccccc12	?	2	-9	-2	0%	2%
CCC1C(=O)OCC1Cc1cncn1C (stereo unspecified)	7%	.	-3	.	.	-6%
COC(=O)[C@]1(C)CC[C@@]2(C)CC[C@@]3(C)C4=CCc5c(cc(O)c(O)c5C)[C@]4(C)CC[C@@]3(C)C2C1 (stereo partly specified)	4.6µM*	.	.	.	.	1.8µM*
CCCCCC1C(=O)O[C@H](C)[C@@H](NC(=O)c2cccc(NC=O)c2O)C(=O)OC(C)C1OC(=O)CC(C)C (stereo partly specified)	0.046µM*	.	.	.	.	0.046µM*
CCOP(=O)(OCC)C(Nc1cc(Cl)cc(Cl)c1)c1cccc(O)c1 (stereo unspecified)	?	0	0	?	2%	?
O[C@H]1[C@H]2[C@H](O)CCCN2C[C@H]1O	8%	.	-15	.	.	-16%
CN(C(=O)Cc1ccc(Cl)c(Cl)c1)[C@H](CN1CCCC1)c1ccccc1	15µM*	.	.	.	.	12µM*
Cc1cc(-c2ccccc2)cc(-c2ccccc2)[n+]1CCc1ccccc1	0.18µM*	19	0	?	-22%	0.21µM*
CCOc1ccc2nc(NC(=O)c3cccn(Cc4ccccc4C)c3=O)sc2c1	2%	.	-1	.	-2%	2%
Cc1c(C(=O)c2cccc3ccccc23)c2cccc3c2n1[C@H](CN1CCOCC1)CO3	2.9µM*!	-24	-19	-27	-3%	4.6µM*!
Cc1ccc(NC(=O)Nc2cc3c(cc2N2CCCCC2)n(C)c(=O)n3C)cc1Cl	16µM*	.	-12	.	-20%	7.3µM*
COc1ccccc1N1CCN(Cc2cccc(OC)c2O)CC1	?	-101*	-10	0	2%	-20%
CN1[C@@H]2CC[C@H]1CC(OC(c1ccc(F)cc1)c1ccc(F)cc1)C2 (stereo partly specified)	6.7µM*	.	.	.	.	9.4µM*
CCOc1ccc2c(c1)c(C(C)=O)c(C)n2Cc1ccco1	?	-13	6	7	-2%	?
COc1cccc(NP(=O)(Oc2ccc(Cl)cc2)Oc2ccc(Cl)cc2)c1	?	-17	-1	?	-1%	23µM*
CSc1ccc(C(=O)C2CCCN(CCCn3cccn3)C2)cc1 (stereo unspecified)	?	-25	-11	?	.	-25%
Oc1cc(Cl)ccc1Oc1ccc(Cl)cc1Cl	7.7µM*	-10	-12	-70*	-2%	23µM*
CC(CCc1ccccc1)NCCC#N (stereo unspecified)	5%	6	24	33	.	5%
O=C(c1ccccc1F)c1cn(Cc2ccccc2)c2ccccc12	?	-8	6	-6	-3%	?
CCNC(=O)O/N=C(\C)c1sc(-c2ccc(Cl)cc2)nc1C	26µM*	12	3	-14	-1%	18µM*
COC(=O)C1=C(c2cccc(OC)c2OC)C[C@@H]2CC[C@H]1N2C	-2%	-8	3	9	0%	-13%
CC(C)C[C@H](NC(=O)[C@H](Cc1ccccc1)NC(=O)CNC(=O)CNC(=O)[C@@H](N)Cc1ccc(O)cc1)C(=O)N[C@@H](CCCN=C(N)N)C(=O)N[C@@H](CCCCN)C(=O)N[C@@H](Cc1ccc(O)cc1)C(=O)N1CCC[C@H]1C(=O)N[C@@H](CCCCN)C(=O)O	8%[4.12 µM]	.	.	.	.	2%[4.12 µM]
CNC(C)C(O)c1ccc(O)cc1 (stereo unspecified)	2%	.	0	.	.	3%
CCOC(=O)C1=C(N)Oc2cc(C)oc(=O)c2C12C(=O)N1c3c(cccc32)C(C)CC1(C)C (stereo unspecified)	-11%	27	4	40	3%	-1%
CC(C)(O)C1O[C@H]2CC[C@@]3(C)[C@@](O)(CC[C@H]4Cc5c([nH]c6ccccc56)[C@@]43C)C2=CC1=O (stereo partly specified)	21µM*	.	.	.	.	24µM*
